Laboratory results from PubChem BioAssay AID1159580 (chemical genetic matrix, 2015).
In all, about 5,500 compounds went through this assay and about 2,000 (36%) were called active. Another 18% or so got no clear call; they are omitted. Cut-off read from the data, not from the text of the source: active = normalized growth mostly below about 0.91 (no sharp cut-off); inconclusive = no clear call, values can overlap the other calls; inactive = mostly above about 0.92. Some of the results follow.

Experiment: chemical genetic growth profiling, strain panel (AID 1159580);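 note: tested at 20 µM; growth read once vehicle control cultures reached saturation at 30 °C; 1 = growth at the plate median or of vehicle wells; lower values mean less growth of the strain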
Details: S. cerevisiae deletion strains, growth OD
[1] = locus YAR019C, strain CDC15, stronger effect = lower value
[2] = locus YBL105C, strain PKC1, stronger effect = lower value
[3] = locus YBR135W, strain CKS1, stronger effect = lower value
[4] = locus YBR136W, strain MEC1, stronger effect = lower value
[5] = locus YBR160W, strain CDC28, stronger effect = lower value
[6] = locus YDL017W, strain CDC7, stronger effect = lower value
[7] = locus YDL028C, strain MPS1, stronger effect = lower value
[8] = locus YDL101C, strain DUN1, stronger effect = lower value
[9] = locus YDL108W, strain KIN28, stronger effect = lower value
[10] = locus YDL132W, strain cdc53, stronger effect = lower value
[11] = locus YDL214C, strain PRR2, stronger effect = lower value
[12] = locus YDR052C, strain DBF4, stronger effect = lower value
[13] = locus YDR054C, strain cdc34, stronger effect = lower value
[14] = locus YDR226W, strain ADK1, stronger effect = lower value
[15] = locus YDR477W, strain SNF1, stronger effect = lower value
[16] = locus YER123W, strain YCK3, stronger effect = lower value
[17] = locus YER133W, strain GLC7, stronger effect = lower value
[18] = locus YFL009W, strain cdc4, stronger effect = lower value
[19] = locus YFL029C, strain CAK1, stronger effect = lower value
[20] = locus YFR003C, strain YPI1, stronger effect = lower value
[21] = locus YFR019W, strain FAB1, stronger effect = lower value
[22] = locus YFR028C, strain CDC14, stronger effect = lower value
[23] = locus YGR040W, strain KSS1, stronger effect = lower value
[24] = locus YGR052W, strain FMP48, stronger effect = lower value
[25] = locus YGR092W, strain DBF2, stronger effect = lower value
[26] = locus YHR030C, strain SLT2, stronger effect = lower value
[27] = locus YHR079C, strain IRE1, stronger effect = lower value
[28] = locus YHR082C, strain KSP1, stronger effect = lower value
[29] = locus YHR205W, strain SCH9, stronger effect = lower value
[30] = locus YIL147C, strain SLN1, stronger effect = lower value
[31] = locus YJL095W, strain BCK1, stronger effect = lower value
[32] = locus YJL128C, strain PBS2, stronger effect = lower value
[33] = locus YJL157C, strain FAR1, stronger effect = lower value
[34] = locus YJR016C, strain ILV3, stronger effect = lower value
[35] = locus YJR066W, strain TOR1 (second series), stronger effect = lower value
[36] = locus YJR066W, strain TOR1, stronger effect = lower value
[37] = locus YKL048C, strain ELM1, stronger effect = lower value
[38] = locus YKL067W, strain YNK1, stronger effect = lower value
[39] = locus YKL101W, strain HSL1, stronger effect = lower value
[40] = locus YKL193C, strain SDS22, stronger effect = lower value
[41] = locus YKL203C, strain TOR2, stronger effect = lower value
[42] = locus YLR113W, strain HOG1, stronger effect = lower value
[43] = locus YLR133W, strain CKI1, stronger effect = lower value
[44] = locus YLR403W, strain SFP1, stronger effect = lower value
[45] = locus YML070W, strain DAK1, stronger effect = lower value
[46] = locus YMR001C, strain CDC5, stronger effect = lower value
[47] = locus YMR205C, strain PFK2 (second series), stronger effect = lower value
[48] = locus YMR277W, strain FCP1, stronger effect = lower value
[49] = locus YNL006W, strain LST8, stronger effect = lower value
[50] = locus YNL020C, strain ARK1, stronger effect = lower value
[51] = locus YNL161W, strain CBK1, stronger effect = lower value
[52] = locus YNL183C, strain NPR1, stronger effect = lower value
[53] = locus YNL207W, strain RIO2, stronger effect = lower value
[54] = locus YNL222W, strain SSU72, stronger effect = lower value
[55] = locus YNL307C, strain MCK1 (second series), stronger effect = lower value
[56] = locus YOL078W, strain AVO1, stronger effect = lower value
[57] = locus YOL136C, strain PFK27, stronger effect = lower value
[58] = locus YOR061W, strain CKA2, stronger effect = lower value
[59] = locus YOR119C, strain RIO1, stronger effect = lower value
[60] = locus YOR231W, strain MKK1, stronger effect = lower value
[61] = locus YOR329C, strain SCD5, stronger effect = lower value
[62] = locus YPL031C, strain PHO85, stronger effect = lower value
[63] = locus YPL153C, strain RAD53, stronger effect = lower value
[64] = locus YPL204W, strain HRR25, stronger effect = lower value
[65] = locus YPL209C, strain IPL1, stronger effect = lower value
[66] = locus YPL256C, strain CLN2, stronger effect = lower value
[67] = locus YPR025C, strain CCL1, stronger effect = lower value
[68] = locus YPR106W, strain ISR1, stronger effect = lower value
[69] = locus YPR111W, strain DBF20, stronger effect = lower value
[70] = strain NNK1, stronger effect = lower value
[71] = strain TSCII, stronger effect = lower value

Measured: normalized growth

CC(C)(C)C(=O)N(Cc1cccnc1)Cc1ccc(Cl)cc1Cl
inactive: [1] 0.998 | [2] 0.988 | [3] 1 | [4] 0.986 | [5] 0.995 | [6] 0.992 | [7] 0.992 | [8] 0.985 | [9] 0.982 | [10] 0.997 | [11] 0.914 | [12] 0.993 | [13] 0.991 | [14] 1 | [15] 0.948 | [16] 0.842 | [17] 0.948 | [18] 0.998 | [19] 0.996 | [20] 0.993 | [21] 0.9 | [22] 1 | [23] 0.928 | [24] 1.01 | [25] 0.936 | [26] 1.07 | [27] 1.01 | [28] 1.02 | [29] 0.935 | [30] 0.983 | [31] 1.04 | [32] 0.96 | [33] 0.909 | [34] 0.998 | [35] 0.909 | [36] 0.995 | [37] 0.973 | [38] 0.938 | [39] 0.943 | [40] 0.995 | [41] 0.99 | [42] 1.02 | [43] 0.952 | [44] 0.913 | [45] 0.907 | [46] 0.995 | [47] 0.936 | [48] 0.996 | [49] 1 | [50] 0.934 | [51] 0.997 | [52] 1.02 | [53] 1 | [54] 0.993 | [55] 0.963 | [56] 1 | [57] 0.919 | [58] 0.906 | [59] 0.988 | [60] 1.02 | [61] 0.996 | [62] 0.925 | [63] 0.917 | [64] 0.927 | [65] 0.989 | [66] 1.02 | [67] 0.995 | [68] 0.992 | [69] 0.997 | [70] 0.993 | [71] 0.996

O=C(c1cccs1)N(Cc1cccnc1)Cc1ccc(Cl)cc1Cl
active: [26] 1.22 [resistant] | [66] 1.15 [resistant]
inactive: [1] 0.979 | [2] 0.966 | [3] 0.961 | [4] 0.955 | [5] 0.964 | [6] 0.968 | [7] 0.961 | [8] 0.97 | [9] 0.96 | [10] 0.96 | [11] 0.94 | [12] 0.96 | [13] 0.968 | [14] 0.96 | [15] 0.934 | [16] 0.887 | [17] 0.946 | [18] 0.96 | [19] 0.97 | [20] 0.966 | [21] 0.918 | [22] 0.965 | [23] 0.92 | [24] 1.01 | [25] 0.984 | [27] 1.21 | [28] 1.07 | [29] 0.971 | [30] 0.964 | [31] 1.04 | [32] 0.939 | [33] 0.95 | [34] 0.971 | [35] 0.941 | [36] 1.1 | [37] 0.963 | [38] 0.938 | [39] 0.929 | [40] 0.969 | [41] 1.02 | [42] 1 | [43] 0.945 | [44] 0.965 | [45] 0.929 | [46] 0.966 | [47] 0.944 | [48] 0.974 | [49] 0.967 | [50] 0.947 | [51] 0.968 | [52] 1.04 | [53] 0.969 | [54] 0.957 | [55] 0.955 | [56] 0.962 | [57] 0.906 | [58] 0.929 | [59] 0.978 | [60] 0.997 | [61] 0.972 | [62] 0.927 | [63] 0.937 | [64] 0.902 | [65] 0.969 | [67] 0.965 | [68] 0.969 | [69] 0.955 | [70] 0.975 | [71] 0.966

O=C(c1ccc(Cl)cc1)N(Cc1ccccc1)Cc1cccnc1
inactive: [1] 0.994 | [2] 0.985 | [3] 0.989 | [4] 0.979 | [5] 0.986 | [6] 0.981 | [7] 0.989 | [8] 0.987 | [9] 0.98 | [10] 0.993 | [11] 0.866 | [12] 0.985 | [13] 0.987 | [14] 0.987 | [15] 0.886 | [16] 0.748 | [17] 0.868 | [18] 0.994 | [19] 0.996 | [20] 0.983 | [21] 0.801 | [22] 0.992 | [23] 0.874 | [24] 0.869 | [25] 0.865 | [26] 0.976 | [27] 0.96 | [28] 0.896 | [29] 0.918 | [30] 0.977 | [31] 0.862 | [32] 0.956 | [33] 0.845 | [34] 0.99 | [35] 0.853 | [36] 0.89 | [37] 0.965 | [38] 0.885 | [39] 0.905 | [40] 0.987 | [41] 0.944 | [42] 0.884 | [43] 0.905 | [44] 0.864 | [45] 0.859 | [46] 0.991 | [47] 0.885 | [48] 0.989 | [49] 1.01 | [50] 0.885 | [51] 0.994 | [52] 0.909 | [53] 0.986 | [54] 0.989 | [55] 0.885 | [56] 0.994 | [57] 0.877 | [58] 0.828 | [59] 0.915 | [60] 0.912 | [61] 0.991 | [62] 0.877 | [63] 0.851 | [64] 0.885 | [65] 0.988 | [66] 0.966 | [67] 0.984 | [68] 0.995 | [69] 0.998 | [70] 0.991 | [71] 0.995

O=S(=O)(c1ccc(Cl)cc1)N(Cc1cccnc1)Cc1ccc(Cl)cc1Cl
active: [15] 0.537 | [16] 0.469 | [17] 0.57 | [21] 0.727 | [23] 0.518 | [24] 0.543 | [26] 0.465 | [31] 0.273 | [35] 0.586 | [36] 0.46 | [41] 0.408 | [42] 0.54 | [44] 0.549 | [45] 0.673 | [47] 0.713 | [52] 0.47 | [59] 0.428 | [62] 0.478 | [63] 0.42 | [64] 0.526 | [66] 0.674
inactive: [1] 0.951 | [2] 0.966 | [3] 0.962 | [4] 0.95 | [5] 0.969 | [6] 0.968 | [7] 0.96 | [8] 0.967 | [9] 0.946 | [10] 0.929 | [11] 0.732 | [12] 0.924 | [13] 0.928 | [14] 0.938 | [18] 0.947 | [19] 0.942 | [20] 0.963 | [22] 0.94 | [25] 0.704 | [27] 0.55 | [28] 0.7 | [29] 0.583 | [30] 0.939 | [32] 0.958 | [33] 0.715 | [34] 0.949 | [37] 0.89 | [38] 0.745 | [39] 0.799 | [40] 0.941 | [43] 0.767 | [46] 0.963 | [48] 0.932 | [49] 0.959 | [50] 0.743 | [51] 0.968 | [53] 0.913 | [54] 0.961 | [55] 0.68 | [56] 0.946 | [57] 0.711 | [58] 0.787 | [60] 0.593 | [61] 0.96 | [65] 0.949 | [67] 0.952 | [68] 0.962 | [69] 0.975 | [70] 0.948 | [71] 0.927
